# Source: PubChem BioAssay (National Center for Advancing Translational Sciences (NCATS))
# IL-1B inflam inh: inhibitors of inflammasome signaling (IL-1 beta secretion) | THP-1 LPS/ATP IL-1B secretion, AlphaLISA, 16 h; active compounds read low | activity change, % at 57.5 µM | 360,000 tested, 4.7% active; in the data active = activity change below about -50%; inconclusive = mostly about -30% to -49%; note: % is set by controls: 0 for no effect and ±100 for the full control effect
#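 Secreted IL-1B measured by AlphaLISA bead assay after 16 h compound exposure of THP-1 cells; compounds (final up to 57.5 uM) added 1 h before LPS (250 ng/mL) and ATP (1.25 mM) stimulation; lower signal means less secretion.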
# Chronic BCR inh: inhibitors of chronic active B-cell receptor signaling. ABC-DLBCL IkBa-CBG/CBR reporter, luminescence ratio, 4 h. Potency, µM (doses to about 46.1 µM), for inactives: at the top dose activity change, negative = inhibition, most hits filed as inhibitors. 340,000 tested, 0.05% active; active = well fitted inhibition curve with a large enough effect in the signal ratio, with a control signal flat, not every such curve was filed as active; inconclusive = small, poorly fitted or top-dose-only effect, or effect the other way, or a change in a side signal; the % refers to the signal ratio;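 note: potency is the fitted concentration of half-maximal effect; plate controls were basal doxycycline-induced cells for no effect and cells given 10 µM MG132 for full effect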
#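 Compounds up to 46 uM were incubated four hours with TMD8 cells whose green CBG68 luciferase is fused to IkappaBalpha; red CBR luminescence normalised the signal, and concentration-effect curves were fitted to fusion, red and ratio data.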
# DT40 TDP1 no CPT: qHTS for Inhibitors of human tyrosyl-DNA phosphodiesterase 1 (TDP1): qHTS in cells in absence of CPT | DT40 Tdp1-/- hTDP1 cells, no CPT, ATP luminescence, 48 h | Potency, µM (series often up to 46.2 µM), without a hit: at the top dose activity change, negative = growth inhibition, hits mostly inhibitors | 420,000 tested, 15% active | AID 686978, 2013; note: potency is the fitted concentration of half-maximal effect; % is set by controls: 0 for no effect and ±100 for the full control effect; nearly all actives have a fitted effect of over 55% in size
#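 Camptothecin absent (DMSO only). Human TDP1-complemented DT40 knockout cells, 400 cells/well, 37 °C for minimum 48 hr; ATP measured via CellTiter-Glo, 30 min dark incubation, luminescence.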
# SW480 rerep: induces DNA re-replication in SW480 colon adenocarcinoma cells. 340,000 tested, 1.8% active. SW480 DNA re-replication, Hoechst DNA content imaging, 48 h. Potency, µM (top dose mostly 46.1 µM), for the others: top-dose re-replication activation, hits mostly activators; note: potency is the fitted concentration of half-maximal effect; % of control where 0% means no effect; nearly all actives have a fitted effect of over 55% in size
#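 Per well, 250 cells were exposed to pinned compound for 48 hr. Nuclear DNA was visualised with Hoechst (40 min, 37 C) and total object intensity recorded by fluorescence scanning.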
# MCF10A rereplic: induces DNA re-replication in MCF 10a normal breast cells; Potency, µM (titrated, usually from 46.1 µM), without a hit: at the highest dose activity, positive = re-replication, actives largely listed as activators; MCF 10A DNA re-replication, Hoechst nuclear intensity, 48 h; 350,000 tested, 2.9% active; note: potency is the fitted concentration of half-maximal effect; % of control where 0% means no effect; nearly all actives have a fitted effect of over 50% in size
# DT40 TDP1 CPT: DT40-hTDP1 cell growth loss with CPT; chicken DT40 Tdp1-/-;hTDP1 cells + 20 nM CPT, ATP luminescence, 48 h; Potency, µM (titrated, usually from 46.2 µM), without a hit: top-dose activity change, negative = growth inhibition, usual class: inhibitors; 420,000 tested, 12% active; note: potency is the fitted concentration of half-maximal effect; % is set by controls: 0 for no effect and ±100 for the full control effect; nearly all actives have a fitted effect of over 55% in size
#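 Cell growth measured by CellTiter-Glo luminescence after a minimum 48 h, 37 C compound exposure with 20 nM CPT in Tdp1-knockout DT40 cells stably expressing hTDP1, seeded 400/well; qHTS titration format.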
# The depositor's hits bear a star; i = inactive; ? = inconclusive; . = not tested or not shown; ! = not active in a repeat; [ ] = another dose, or the depositor's remark. Sampled rows, rich in hits. Any-hit rate of the full collection: about 19%. Unless noted, calls come from the whole dose curve; as a rule, active = well fitted curve in the direction sought with a large enough effect; inconclusive = small, poorly fitted or top-dose-only effect, or another doubt; inactive = no such curve, though single readings can be large; an effect the other way counts as inactive or inconclusive.
SMILES,IL-1B inflam inh,Chronic BCR inh,DT40 TDP1 no CPT,SW480 rerep,MCF10A rereplic,DT40 TDP1 CPT
CCn1c(=O)c(C(=O)Nc2ccc(C(C)=O)cc2)nc2ccccc21,.,.,-14%,.,.,-15%
CC(=O)N1CCN(c2ccc(NCc3cccc4ccccc34)cc2)CC1,-76*,-1%,?,7%,?,?
CCCN1C(=O)CN(C2CCCCC2)C(=O)C1c1ccc(OC)c(OC)c1 (stereo not drawn),.,?,-15%,.,.,-19%
Cc1cc(-c2ccnc(-n3ncc(C(=O)N4CCCCC4c4cccnc4)c3C3CC3)n2)c(C)s1 (stereo not drawn),.,.,-3%,.,.,8%[9.04 µM]
O=C(CSc1cn(CCNC(=O)c2ccccc2F)c2ccccc12)Nc1ccc(F)cc1,.,.,23µM*,.,.,23µM*
COc1ccc(-c2cc3c(c4c2ccn4C)C2CCC3O2)cn1 (stereo not drawn),8,.,16µM*,.,.,18µM*
CC(C)(C)c1cc(NC(=O)C2(C)CCN2C(=O)C2(c3ccccc3)CC2)no1 (stereo not drawn),9,.,21µM*,.,.,?
Cc1onc(-c2ccccc2)c1C(=O)Nc1ncc([N+](=O)[O-])s1,-67*,?,21µM*,14%,?,23µM*
Cc1sc2ccccc2[n+]1CC(=O)c1ccc(F)cc1,.,.,-3%,.,.,0%
COc1cc2nc(=S)n3[nH]c(CCn4nc(C)cc4C)nc3c2cc1OC,7,?,1.3µM*,13µM*,3%,1.6µM*
COCCN(C(=O)COC(=O)c1ccc(Br)o1)c1c(N)n(Cc2ccccc2)c(=O)[nH]c1=O,-3,.,-17%,.,.,5%
COc1ccccc1NC(=O)Cc1nnc(SCC(=O)Nc2ccccc2F)n1C,14,0%,?,23%,?,16µM*
COc1ccc([N+](=O)[O-])cc1NC(=O)Cc1ccc(Cl)cc1,-4,-9%,-22%,-1%,11%,-18%
COc1cc(=O)n2c(c1C(=O)NC(C)c1ccco1)CCN(C(=O)c1ccc3c(c1)OCCO3)CC2 (stereo not drawn),.,.,-5%,.,.,-5%
CCC(CC)NCC(O)COc1ccc(Br)cc1 (stereo not drawn),-52*,-13%,21µM*,-2%,0%,?
CC1(c2ccccc2)NC(=O)N(CC(=O)Nc2nnc(C3CC3)s2)C1=O (stereo not drawn),7,-2%,0%,-3%,-2%,2%
CCOC(=O)CC1(C)Oc2cc(Cl)ccc2N1S(=O)(=O)c1ccc(C)cc1 (stereo not drawn),11,.,?,.,.,?
COCc1ccc(C(=O)N2CCCC(C(=O)c3ccc(SC)cc3)C2)s1 (stereo not drawn),0,?,?,0%,8%,?
COC(=O)c1ccc(NC(=O)C(=O)NCC(c2cccnc2)N2CCc3ccccc32)cc1 (stereo not drawn),.,.,16µM*,.,.,15µM*
Ic1ccc(Nc2nc(NCCN3CCOCC3)nc(N3CCCC3)n2)cc1,.,.,11µM*,.,.,11µM*
COC(=O)[C@]12CCCCC=C1N(Cc1ccccc1)C(=O)[C@H](CC(=O)NCc1ccccc1)C2,-26,.,?,.,.,?
Cc1ccccc1OCc1nc2ccccc2c(=O)n1/N=C/c1c[nH]c2ccccc12,9,?,-101%,?,16µM*,-68%
CC1(C(=O)NCC2CCCCC2)CCN1CCc1ccccc1 (stereo not drawn),6,.,?,.,.,?
CC1CN(C(=S)NC(=O)c2ccc(Cl)cc2)CC(C)O1 (stereo not drawn),-13,0%,?,1%,9%,?
COC(=O)c1cc2oc3ccccc3c2n1CC(=O)Nc1ccc(F)c(Cl)c1,.,.,-26%,.,.,-51%
SMILES,IL-1B inflam inh,Chronic BCR inh,DT40 TDP1 no CPT,SW480 rerep,MCF10A rereplic,DT40 TDP1 CPT
O=C(N/N=C/c1cccc(Cl)c1)C(c1ccncc1)N1CCOCC1 (stereo not drawn),13,2%,-12%,?,?,-1%
O=C(COc1ccccc1)OCC(=O)c1ccc(O)cc1O,2,-1%,0%,?,5%,-2%
O=C(Nc1cccc(C(=O)N2CCN(c3ccc(Cl)cc3)CC2)c1)c1nsc2ccccc12,.,.,10µM*,.,.,15µM*
CCN(CC)CCCn1c2c(c(SCC(=O)Nc3ccc(OC(F)(F)F)cc3)nc1=O)CCC2,-69*,?,?,19%,?,?
CN(CC(=O)Nc1cccc(F)c1)C(=O)CN1C(=O)NC2(CCCCC2)C1=O,3,7%,21µM*,?,-14%,?
COc1ccc(Cn2c(C3CC3)nc3ccc(NC(=O)C4CC4)cc3c2=O)cc1,-65*,-6%,?,14%,9%,-24%
O=C1C=C(c2ccccc2)C(=O)N1Nc1ccccc1,-101*,?,5.8µM*,?,?,4.1µM*
Fc1ccccc1CNCCCSc1nnnn1-c1ccccc1,.,.,?,.,.,16µM*
CCCOc1ccccc1/C=C1/C(=O)ON=C1C,-52*,1%,?,-3%,2%,?
Cc1ccc(C)c(N2CCN(C(=O)CN(C)S(=O)(=O)c3ccc4c(c3)CCC(=O)N4)CC2)c1,-8,-6%,16µM*,-8%,8%,?
O=C(Nc1ccc(C(=O)N2CCCC2)cc1)c1ccc2c(c1)OCO2,18,18%,?,-7%,-7%,?
O=C(NCc1ccncc1)[C@@H]1CCCN1C(=O)[C@@H]1CCCN1C(=O)c1cccc2ccccc12,-103*,.,-26%,.,.,-25%
Fc1ccc(N=c2ssnc2Cl)c(F)c1,-13,?,9.2µM*,?,?,7.3µM*
CC(C)(c1ccc(O)c([N+](=O)[O-])c1)c1ccc(O)c([N+](=O)[O-])c1,38,.,-6%,-18%,?,4%
CCCN1C(=O)C(O)(CC(=O)c2cccc(OC)c2)c2ccccc21 (stereo not drawn),-7,0%,3.3µM*,?,3%,4.1µM*
CC(C)OCCCn1c(SCC(=O)N2CCc3ccccc32)nc2ccccc2c1=O,0,-1%,12µM*,4%,-4%,?
O=C(c1cc(-c2ccc(O)cc2)on1)N1CCN(c2ccccc2)CC1,-54*,-15%,?,-10%,13%,18µM*!
